# Source: PubChem BioAssay (NCATS)
# Assay: High-throughput drug toxicity screening in the BPDCN cell line Gen2.2 (AID 1224824)
# Conditions: Gen2.2 BPDCN cells; at 45.8 µM (top of the series) unless noted
# Text: Blastic plasmacytoid dendritic cell neoplasm (BPDCN) is a rare, aggressive and largely incurable hematologic malignancy originating from plasmacytoid dendritic cells (pDCs). Although an initial response to chemotherapy is common, BPDCN prognosis is extremely poor and most patients relapse with drug-resistant disease leading to a median overall survival of ~1 year after diagnosis. To explore novel potential therapeutic strategies in BPDCN, we performed a high-throughput drug toxicity screening in BPDCN cell liens, using of a library of 1,912 small molecules, enriched for compounds that are either approved or in early stages of development for cancer therapy.
# A total of 500 exponentially growing Gen2.2 cells were seeded per well in 5 uL of media (RPMI + Glutamine, without phenol red plus10% FBS and 1X Pen/Strep) into 1536-well solid white high base tissue culture treated Greiner One Bio Plates (789173-F), using a multidrop combi dispenser and a small sterile cassette. Compounds and controls totaling 23nL per well (negative control DMSO and positive control 9.2 uM Bortezomib-final) were immediately added to the plates using a 1536 head pin tool from Kalypsys. The plates were then covered with stainless steel gasket lids from Kalypsys and incubated for 48 hours at 37C under 95% relative humidity with 5% CO2. After 48 hours, the plates were removed and allowed to reach room temperature before 3 uL of Cell Titer Glo reagent (Promega) were added using an Aurora Flying Reagent Dispenser Bioraptor. The plates were then spun at 1000 rpms to remove bubbles and incubated for 15 minutes at room temperature before reading on a ViewLux using a luminescent filter with a 10 second exposure. The relative luciferase units were used to calculated percent activity using DMSO as 100% and Bortezomib as 0%.
row,SMILES,"cell viability, % of control (lower = more cytotoxic) [%]"
1,CCC(C)(Oc1ccc(C2(c3ccc(OC(C)(CC)C(=O)O)cc3)CCCCC2)cc1)C(=O)O (stereo not given),148
2,Nc1nc(N)c(N=O)c(OCC2CCCCC2)n1,18.1
3,O=C1CCc2ccc(OCCCCN3CCN(c4cccc(Cl)c4Cl)CC3)cc2N1,498
4,CC(=O)N1CCN(c2ccc(OC[C@H]3CO[C@](Cn4ccnc4)(c4ccc(Cl)cc4Cl)O3)cc2)CC1,64.7
5,Cc1ncc([N+](=O)[O-])n1CC(C)O (stereo not given),120
6,N=C(N)c1ccc2cc(OC(=O)c3ccc(N=C(N)N)cc3)ccc2c1,175
7,CN(C)c1ccc2nc3ccc(=[N+](C)C)cc-3sc2c1,10.9
8,O=C(OC1C[C@H]2CC[C@@H](C1)[N+]21CCCC1)C(O)(c1ccccc1)c1ccccc1 (stereo not given in full),120
9,CC1(C)C(=O)N(CCN2CCC(C(=O)c3ccc(F)cc3)CC2)c2ccccc21,37.4
10,CCCCCCCCOc1ccccc1C(=O)Nc1ccc(C(=O)OCC[N+](C)(CC)CC)cc1,52.3
11,CC(=O)Nc1ccc(O)cc1,105
12,CC1(C)NC(=O)N(c2ccc([N+](=O)[O-])c(C(F)(F)F)c2)C1=O,204
13,CC(S)C(=O)NCC(=O)O (stereo not given),104
14,CC1=C(C)C(=O)C(C(CCCCCC(=O)O)c2ccccc2)=C(C)C1=O (stereo not given),195
15,Cc1cccc(CN2CCN(C(c3ccccc3)c3ccc(Cl)cc3)CC2)c1 (stereo not given),156
16,O=C(NCC1CCCCN1)c1cc(OCC(F)(F)F)ccc1OCC(F)(F)F (stereo not given),42.6
17,COC1=C(OC)C(=O)C(CCCCCCCCCCO)=C(C)C1=O,145
18,CC(=O)O[C@H]1C(=O)[C@@]2(C)C([C@H](OC(=O)c3ccccc3)[C@]3(O)C[C@H](OC(=O)[C@H](O)[C@@H](NC(=O)c4ccccc4)c4ccccc4)C(C)=C1C3(C)C)[C@]1(OC(C)=O)CO[C@@H]1C[C@@H]2O (stereo not given in full),17
19,O=C(NC(Cc1cc(=O)[nH]c2ccccc12)C(=O)O)c1ccc(Cl)cc1 (stereo not given),149
20,Cc1cc(O)c2c(c1)C(=O)c1cc(O)cc(O)c1C2=O,207

row,SMILES,"cell viability, % of control (lower = more cytotoxic) [%]"
1,Cc1ccc(S(=O)(=O)NC(=O)NN2CC3CCCC3C2)cc1 (stereo not given),109
2,COc1ccc(C2(C#N)CCC(C(=O)O)CC2)cc1OC1CCCC1 (stereo not given),129
3,CCCCC(CC)COC(=O)C(C#N)=C(c1ccccc1)c1ccccc1 (stereo not given),157
4,COc1cc2c(N3CCN(C(=O)Nc4ccc(OC(C)C)cc4)CC3)ncnc2cc1OCCCN1CCCCC1,7.51
5,c1cnc2cc3c(cc2n1)C1CNCC3C1,95.8
6,CCN(CC)C(=S)SSC(=S)N(CC)CC,6.77
7,COc1cc(OC)c(C(=O)CCCN2CCCC2)c(OC)c1,165
8,COC(=O)N[C@H](C(=O)N[C@@H](Cc1ccccc1)[C@@H](O)CN(Cc1ccc(-c2ccccn2)cc1)NC(=O)[C@@H](NC(=O)OC)C(C)(C)C)C(C)(C)C,159
9,CC(C)C[C@H](NC(=O)[C@H](Cc1ccccc1)NC(=O)c1cnccn1)B(O)O,3.61
10,O=c1ccc2ccc(O)c(O)c2o1,42.5
11,Nc1ccc(S(N)(=O)=O)cc1,169
12,COCCCN1CCC(NC(=O)c2cc(Cl)c(N)c3c2OCC3)CC1,418
13,Oc1ccc2ccccc2c1SSc1c(O)ccc2ccccc12,2.05
14,CC(C)(S)[C@@H](N)C(=O)O,117
15,COc1cc2c(cc1OC)C1CC(=O)C(CC(C)C)CN1CC2 (stereo not given),141
16,O=Nc1c(-c2c(O)[nH]c3cc(Br)ccc23)[nH]c2ccccc12,1.04
17,COc1c(O)cc2c(c1O)[C@@H]1O[C@H](CO)[C@@H](O)[C@H](O)[C@H]1OC2=O,123
18,O=C(CS(=O)Cc1ccco1)NCC=CCOc1cc(CN2CCCCC2)ccn1 (stereo not given),120
19,CC(C)c1ccc2oc3nc(N)c(C(=O)O)cc3c(=O)c2c1,98.6
20,CC(C)c1ccc2c(c1)c(SC(C)(C)C)c(CC(C)(C)C(=O)O)n2Cc1ccc(Cl)cc1,111
